# Source: PubChem
# A selection: hits, their analogues and other compounds. The true share with any hit is near 2.4%.
# Cruzain Triton – cruzain (T. cruzi) inhibition with detergent. P25779. Potency, µM, inactives show max response, negative = inhibition, most hits filed as inhibitors. purified cruzain, Z-FR-AMC fluorescence, 0.01% Triton. actives 0.43% (n = 200,000);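 note: plate controls were neutral wells for no effect and buffer without enzyme for full effect; nearly all actives have a fitted effect of over 40% in size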
# Target sequence (P25779 123-467 limits assumed): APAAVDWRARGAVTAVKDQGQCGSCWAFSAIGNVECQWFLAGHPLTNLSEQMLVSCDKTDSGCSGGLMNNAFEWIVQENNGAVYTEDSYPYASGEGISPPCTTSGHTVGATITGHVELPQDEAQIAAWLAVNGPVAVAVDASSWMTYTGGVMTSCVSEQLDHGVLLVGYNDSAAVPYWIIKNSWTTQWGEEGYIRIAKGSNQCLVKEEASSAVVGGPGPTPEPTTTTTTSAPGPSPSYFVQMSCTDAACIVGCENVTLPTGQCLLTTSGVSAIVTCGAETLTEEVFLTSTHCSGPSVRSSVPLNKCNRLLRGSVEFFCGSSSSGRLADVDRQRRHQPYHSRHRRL
#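 Purified cruzain (1.5 nM final) was preincubated with compounds for 15 min at room temperature in 100 mM sodium acetate pH 5.5, 5 mM DTT, 0.01% Triton X-100. Reaction started with 2 uM Z-FR-AMC; AMC fluorescence change over 60 s gave activity.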
# Cruzain noTriton – blocks cruzain activity in detergent-free assay. P25779. purified cruzain, Z-FR-AMC fluorescence, no detergent. Potency, µM, for inactives: max response, negative = inhibition, most hits filed as inhibitors. actives 2.3% (n = 200,000). AID 1476;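 note: plate controls were enzyme without inhibitor for no effect and buffer without enzyme for full effect; nearly all actives have a fitted effect of over 40% in size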
#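 Detergent-free condition (0.00005% Triton X-100) in acetate buffer pH 5.5 with DTT. 1.5 nM enzyme and compound were pre-mixed 15 min, then 2 uM Z-FR-AMC substrate added; reaction progress from fluorescence change between first and third reads (60 s).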
# The depositor's hits bear a star; u = inconclusive. Calls come from the whole dose curve; as a rule, active = well fitted curve in the direction sought with a large enough effect; inconclusive = small, poorly fitted or top-dose-only effect, or another doubt; inactive = no such curve, though single readings can be large; an effect the other way counts as inactive or inconclusive. Potency is the fitted concentration of half-maximal effect.
SMILES,Cruzain Triton,Cruzain noTriton
CCOC(=O)c1sc(NC(=O)c2nc(SC)ncc2Cl)c(C(=O)OCC)c1C,-1.7%,1.5%
CSc1ccc(C(=S)N2CCN(C)CC2)cc1,3.1%,11.3%
Cc1ccc(Cn2ccc(NC(=O)c3cc(-c4ccc(F)cc4)on3)n2)cc1,7.6%,20µM*
CN(c1ccc(F)cc1)S(=O)(=O)N1CCCC(C(=O)NCc2cccc(Br)c2)C1 (configuration not stated),-5.4%,-0.7%
COc1ccc(NC(=S)c2ccc(N(C)C)cc2)cc1,-4.2%,7.8%
Clc1ccc2[nH]c3c(NCCN4CCOCC4)ncnc3c2c1,14.1µM*,15.8µM*
Cc1ccc(-n2ncc3c(NCc4ccccc4)ncnc32)cc1,5.3%,-25.3%
O=[N+]([O-])c1ccc(N2N=C(c3ccco3)CC2c2ccccc2)cc1 (configuration not stated),-6.9%,12.6µM*
COc1ccc(N2CCN(S(=O)(=O)c3ccc(Cl)c(C(F)(F)F)c3)CC2)cc1,4.2%,15.8µM*
Ic1ccc2c(c1)N(c1ccccc1)c1cc(Nc3ccc4nc5ccc(I)cc5[n+](-c5ccccc5)c4c3)ccc1N2,-1.6%,3.16µM*
COc1ccc(NC(=O)C(Cc2ccccc2)NS(=O)(=O)c2ccc(Br)s2)cc1OC (configuration not stated),-4.9%,-2.8%
O=C1Nc2c(c(=O)[nH]c(=O)n2-c2ccccc2)C1(NS(=O)(=O)c1ccc(Cl)cc1)C(F)(F)F (configuration not stated),-6.7%,-6.1%
CCCCCCN(C(=O)CCCCCN1C(=O)NC(c2ccc(-c3ccccc3)cc2)C(C(=O)OCc2ccccc2)=C1C)C(C(=O)NCCCC)c1ccc(-c2ccccc2)cc1 (configuration not stated),-1.2%,u
COc1ccccc1NC(=O)Cn1c(=O)n(CCCCCC(=O)NCc2ccccc2)c(=O)c2sccc21,-2.4%,-2.4%
COc1cc2c(cc1NC(=O)COC(=O)[C@@H](NC(=O)c1ccccc1)C(C)C)oc1ccccc12,-8.6%,31.6µM*
O=C(Cn1c2c(sc1=O)C1c3ccccc3OCC1CS2)Nc1ccc(Cl)c(Cl)c1 (configuration not stated),-1.6%,6.31µM*
COC(=O)c1ccccc1NC(=O)CSc1nnc2cc(C)c3cc(C)cc(C)c3n12,-1.8%,1.4%
O=C1CSC(c2cn(-c3ccccc3)nc2-c2ccc3c(c2)OCCO3)N1CCN1CCOCC1 (configuration not stated),-0.6%,u
COc1cc2nc(SCc3ccc(F)cc3)n(Cc3cccs3)c(=N)c2cc1OC,5.3%,u
O=C(CSc1nc2c(oc3ccccc32)c(=O)n1-c1ccccc1F)Nc1ccccc1,-1.3%,-25.2%
O=c1c2sc3ccccc3c2n(Cc2ccccc2F)c(=O)n1Cc1ccccc1,-1.6%,13.4%
Cc1cccc(NC(=O)COc2cccc3c(=O)n(C)ccc23)c1C,-4.6%,1.5%
O=C(Nc1ccc2c(c1)OCO2)[C@@H]1[C@@H]2C(=O)N(C3CCCCC3)C(=O)[C@@H]2C2c3ccccc3C=CN21 (some centres not stated),-6.5%,20µM*
COc1ccc(C(=O)C(OC(=O)CNC(=O)c2ccco2)c2ccccc2)cc1 (configuration not stated),3.98µM*,3.16µM*
O=c1[nH]c(/C(Cl)=C/c2c(F)cccc2Cl)nc2cc(Cl)ccc12,-3.8%,u
SMILES,Cruzain Triton,Cruzain noTriton
COc1ccccc1-c1cc(-c2ccccc2)nc(SC(C(N)=O)c2ccccc2)c1C#N (configuration not stated),4.9%,7.94µM*
CCc1nn2c(=O)cc(COC(=O)c3cccc(NC(=O)COc4ccccc4)c3)nc2s1,0.7%,-2.9%
COc1cc(NC(=S)NCCC(c2ccccc2)c2ccccc2)cc(OC)c1,-10.1%,31.6µM*
NS(=O)(=O)c1ccc(NS(=O)(=O)c2ccc(NC(=O)c3ccc(-c4ccccc4)cc3)cc2)cc1,-24.6%,12.6µM*
CCc1ccccc1NC(c1nnc(-c2cccc(F)c2)o1)c1ccc(F)cc1Cl (configuration not stated),-4.5%,u
COc1cc(NC(=O)COC(=O)CNC(=O)c2cc(C)cc(C)c2)c(C)cc1[N+](=O)[O-],u,-19.6%
CCCCC/C=C\C[C@@H](O)/C=C/C=C/C=C\[C@@H](O)CCCC(=O)O,1.1%,6.8%
CC(/C=N/NC(=O)c1ccc(CN2c3cccc4cccc(c34)S2(=O)=O)cc1)c1ccccc1 (configuration not stated),-5.0%,10µM*
O=S(=O)(c1ccc(Br)cc1)c1nnn2c1nc(NCc1ccc3c(c1)OCO3)c1sccc12,-2.0%,3.1%
CCOC(=O)c1c(-c2ccccc2)oc2ccc(NS(=O)(=O)c3ccccc3)cc12,-6.6%,-26.3%
Cc1ccc(C(=O)Nc2ccc(C(=O)OCc3cc(=O)n4c5c(sc4n3)CCCC5)cc2)cc1,-2.1%,-7.1%
O=C(NC(=S)Nc1ccccc1N1CCCC1)c1ccc([N+](=O)[O-])cc1,-5.5%,u
Cc1cccc(NC(=O)CSc2nc3ccccc3nc2N2CCOCC2)c1C,-1.6%,-5.5%
Cc1ncc(COC(=O)C(C)C)c2cc(C(=O)Nc3ccccc3C(F)(F)F)c(=O)oc12,-1.6%,12.9%
